The campaign covered roughly 52,000 compounds. About 1,700 (3.3%) were called active. For the sample, actives were picked, then their nearest neighbours and some compounds at random. A number with no mark means an inactive call. Cut-off read from the data, not from the text of the source: active = survival mostly below about 52% (no sharp cut-off); inactive = mostly above about 56%.

The test relates to Wild type. As to the kind of experiment: growth inhibition of S. aureus wild type versus tarO mutant, primary screen, teichoic acid synthesis inhibitors, RN4220, OD600 (AID 463173). Particulars: S. aureus RN4220 wild type/DeltatarO growth, OD600, 18 h, hits give low values, screened at 18.75 µg/mL (by protocol).
With `O=C(COc1ccccc1)NS(=O)(=O)c1ccc(N=NN2CCOCC2)cc1`, the survival is 105%.

As for `CC(C)(C)OC(=O)N1CCC(c2c(C(=O)NCc3ccco3)cnn2-c2ccccc2)CC1`, the survival was 75%.

In the case of `COC(=O)c1ccc(Cn2nnc3sc4c(c3c2=O)CCCC4)cc1`, the survival was 77%.

Take `CC(C)(C)NC(=O)C1CC(=O)OC1(C)C` (configuration not stated): the survival is 107%.

In the case of `CC(=O)N1CCC2(CC1)OC(=O)C(C)=C2C(=O)Nc1cccc(Cl)c1C`, the survival is 82%.

`CCc1ccc(C2c3c(-c4cc(C)ccc4O)n[nH]c3C(=O)N2CCO)cc1` (configuration not stated): the survival was 78%.

With `CCc1ccc(NC(=O)Cn2c(=O)n(CC3CCCO3)c(=O)c3cc(OC)c(OC)cc32)cc1` (configuration not stated), the survival is 68%.

As to `CCOc1ccc(CCNC(=O)c2cnc3c(-c4ccc(F)cc4)c(C)nn3c2C)cc1OCC`, the survival is 159%.

On to `O=C(Cc1ccccc1)NC1CC(=O)N(c2ccccc2)C1` (configuration not stated), for which the survival is 76%.

As for `Cc1cc2c(cc1S(=O)(=O)CCC(=O)N1CCCCC1C)OCC(=O)N2` (configuration not stated), the survival was 85%.

As to `Cc1ccc(O)c(C(CC(=O)NCC2(c3ccccc3)CCCC2)c2ccccc2)c1` (configuration not stated), the survival was 6% (active).

In the case of `CCOC(=O)c1sc(NC(=O)c2cc3nc(-c4ccccc4)cc(C(F)(F)F)n3n2)c(C(=O)OCC)c1C`, the survival was 63%.

For `COc1ccc2c(c1)c1c(c(=O)n(Cc3ccccc3)c(=O)n1Cc1ccccc1)n2C`, the survival is -3% (active).

As for `CCOc1ccc(-c2c(C)nn3c(C)c(C(=O)NCCc4ccccc4)cnc23)cc1OCC`, the survival was 53%.

Turning to `COc1ccc(CNC(=O)Cc2ccc(NC(=O)N3CCSc4ncccc43)cc2)cc1OC`, the survival is 75%.

Turning to `CCOc1ccc(NC(=O)N2CCC(CN3CCC(C)CC3)CC2)cc1`, the survival was 127%.

Consider `CCOC(=O)c1cc(S(=O)(=O)N2CCN(c3cccc(C)c3C)CC2)[nH]n1`, for which the survival was 72%.

Turning to `Cc1cccc(C(=O)NNc2ncnc3c2cnn3-c2ccc(C)cc2C)c1`, the survival is 124%.

Take `Cc1ccc(S(=O)(=O)c2nc(-c3ccc(F)cc3)oc2N2CCN(c3ccccc3)CC2)cc1`: the survival was 115%.

Regarding `COc1ccc(CNCCSc2nnnn2-c2ccccc2)cc1`, the survival is 83%.

`COC(=O)c1ccc(Cl)cc1NC(=O)NCCc1c(C)nn(C)c1C`: the survival is 55%.

For the molecule `COc1ccc(Cl)cc1NC(=O)Cn1nc(C(F)(F)F)c2c1CCC2`, the survival is 84%.

`CCC(=O)N1c2ccccc2C(C)(c2ccccc2)CC1(C)C` (configuration not stated): the survival is -3% (active).

Regarding `CCc1ccc(NS(=O)(=O)c2ccc(C(=O)N(C)C)s2)cc1`, the survival was 64%.

As for `COc1ccc(NC(=O)c2c(NCc3cccs3)sc3c2CCCC3)cc1`, the survival was 80%.

As to `N=c1n(CCN2CCCCC2)c2ccccc2n1CC(O)COc1ccccc1` (configuration not stated), the survival was 144%.

Regarding `CCOC(=O)c1c(NC(=O)C(C)Oc2ccc(Cl)c(C)c2)sc2c1CCCC2` (configuration not stated), the survival is 50%.

Consider `Cc1c(C(=O)Nc2ccc(F)c(F)c2)oc2ccc(S(=O)(=O)N(C)C3CCCCC3)cc12`, for which the survival is 74%.

As to `O=C(NC1CCCCC1)C(c1ccco1)N(C(=O)C1COc2ccccc2O1)c1cccc(F)c1` (configuration not stated), the survival is 132%.

Turning to `O=C(CN1C(=O)COc2ccc(S(=O)(=O)N3CCCCCC3)cc21)NCCc1ccccc1`, the survival was 92%.

Regarding `Cc1cccc(N2CCN(c3c4c(nc5nncn35)CCC4)CC2)c1C`, the survival is 84%.

In the case of `Cc1ccccc1CN1CCCN(CC(=O)Nc2c(C)cccc2C)S1(=O)=O`, the survival is 66%.

On to `O=C(CSc1nc2c([nH]c3ccccc32)c(=O)n1-c1ccccc1)Nc1cccc(C(F)(F)F)c1`, for which the survival is -6% (active).

Take `CCCCn1c(SCC(=O)N2CCCCCC2)nnc1-c1ccoc1C`: the survival was 98%.

On to `COc1ccc(NC(=O)Cn2c(=O)n(CC3CCCO3)c(=O)c3ccccc32)c(OC)c1` (configuration not stated), for which the survival was 86%.

For `COC(=O)c1cc2sccc2n1Cc1ccc(F)cc1`, the survival is 135%.

For the molecule `CCCCCC(=O)N1c2ccccc2C(C)(c2ccccc2)CC1(C)C` (configuration not stated), the survival is -2% (active).

As to `CCN1CCN(CCCNC(=O)c2cc3c(s2)-c2c(C)cccc2OC3)CC1`, the survival is 87%.

For `CCOc1ccc(/C=C/c2nc(C#N)c(N3CCN(c4ccc(OC)cc4)CC3)o2)cc1`, the survival is 84%.

In the case of `Cc1ccc(-n2c(=O)c3cccnc3n2CC(=O)Nc2ccc(Br)cc2)cc1C`, the survival was 57%.

Consider `CC(C)(C)C(=O)NC1CCN(S(=O)(=O)c2ccccc2C(=O)O)CC1`, for which the survival is 105%.

Turning to `CCn1c(SCC(=O)N(C2CCCCC2)C2CCCCC2)nnc1C(C)C`, the survival is 100%.

As for `Cc1nn(CC(=O)Nc2ccc(C(C)C)cc2)c(=O)c2c(C)n(-c3ccc(Cl)cc3)nc12`, the survival was 90%.

With `COc1ccc(NC(=O)NC2COc3ccccc3C2)c(OC)c1` (configuration not stated), the survival was 88%.

In the case of `Cc1cc(C)cc(OCCCn2c(CCNC(=O)C3CCCCC3)nc3ccccc32)c1`, the survival is 27% (active).

Take `COc1ccc(C(=O)Nc2cccc(C(=O)OCc3cc(=O)n4nc(C5CC5)sc4n3)c2)cc1`: the survival was 111%.

In the case of `CCOc1ccccc1NC(=O)NCCn1c(=O)oc2ccc(C)cc21`, the survival is 79%.

For the molecule `Cn1cc(-c2cc3n(n2)CCC(=O)N3CCCC(=O)NCc2ccccc2)c2ccccc21`, the survival is 76%.

As for `Cc1nnc(SCc2cc(=O)n3c(C)cccc3n2)s1`, the survival is 81%.

As to `COc1ccc(C(=O)c2c(N)c(C(=O)Nc3cccc(OC)c3)c3ccccn23)cc1`, the survival was 95%.

For `Cc1ccc(CNC(=O)C2COc3ccccc3C2)cc1` (configuration not stated), the survival is 121%.

`Cn1c(=O)c(=O)n(C)c2cc(N3CCOCC3)c(NS(=O)(=O)c3ccc(F)c(Cl)c3)cc21`: the survival was 63%.

`CCCNC(=O)CSc1c2c(nc3ccc(Cl)cc13)CCCC2`: the survival was 72%.

On to `Fc1ccc(-c2cc(C(F)(F)F)nc(NCc3ccccc3)n2)cc1`, for which the survival is 93%.

For the molecule `O=S(=O)(c1ccc(Cl)cc1)c1nc(-c2ccco2)oc1SCc1ccc(F)cc1`, the survival is 73%.

Turning to `Cc1c(CC(=O)NCCc2ccccc2)c(=O)oc2c(C)c3occ(C(C)(C)C)c3cc12`, the survival was 84%.

Take `O=C(CN1CCC(O)(c2ccccc2)CC1)NC1CCCCC1`: the survival was 111%.

On to `CCc1ccccc1N(C)C(=O)c1cnc(N2CCOCC2)c2ccccc12`, for which the survival is 65%.

With `Cc1ccc(C)c(CN2C(=O)c3ccccc3Sc3ccc(C(=O)NCc4ccco4)cc32)c1`, the survival is -1% (active).

Take `Cc1ccc(Nc2c(-c3ccc(C)cc3)nc3c(C)cccn23)cc1`: the survival was -1% (active).

Take `Cc1ccc(CNS(=O)(=O)c2cc3c(cc2Cl)NC(=O)CO3)o1`: the survival was 124%.

`CC1CCN(c2nc3nonc3nc2Nc2ccc(F)cc2)CC1`: the survival is 103%.

For the molecule `Cc1ccc(NS(=O)(=O)c2ccc3c(c2)NC(=O)CCS3)cc1C`, the survival was 63%.

On to `CC(=O)N1CCc2cc(S(=O)(=O)C(C)CC(=O)Nc3ccc(Br)c(C)c3)ccc21` (configuration not stated), for which the survival is -6% (active).

Turning to `O=C(O)c1c(-c2ccccc2)oc2ccc(OCc3c(F)cccc3Cl)cc12`, the survival is 38%.

In the case of `Cc1cc(OC(C)C(=O)Nc2cccc(-c3nc4ccccc4o3)c2)cc(C)c1Cl` (configuration not stated), the survival was 55%.

As for `COc1cc(OC)cc(C(=O)N2CCN(C(=O)COc3ccccc3)CC2)c1`, the survival is 64%.

Turning to `COc1cccc(-c2noc(COc3cccc(C)c3C)n2)c1`, the survival is 85%.

On to `COc1cc(Cl)c(C)cc1NC(=O)CC(c1ccc(F)cc1)N1Cc2ccccc2C1=O` (configuration not stated), for which the survival was -2% (active).

For the molecule `Cc1cccc(C(=O)Nc2ccc(N3CCN(c4ccc(F)cc4)CC3)c(C(=O)O)c2)c1`, the survival is 63%.

Turning to `CC(=O)Nc1c(C)nn(-c2ccccc2)c1N1CCC(C(=O)NCc2cccc(F)c2)CC1`, the survival is 1% (active).

Regarding `Cc1ccc(F)cc1NC(=O)Cn1c(C)cc(C)c(C#N)c1=O`, the survival is 131%.

Consider `C=Cc1ccc(CN2C(=O)N(c3ccc(CC)cc3)S(=O)(=O)c3ccccc32)cc1`, for which the survival is 1% (active).

As to `Cc1nc2cccnc2n1C1CCN(C(=O)Nc2ccccc2C(F)(F)F)CC1`, the survival is 72%.

For the molecule `COc1ccc(-c2cc(C(=O)Oc3ccc(C)cc3)c3cc(C)ccc3n2)cc1`, the survival is 22%.

Regarding `COc1cc(OC)c(NC(=O)c2nn(C)c3c2COc2ccccc2-3)cc1Cl`, the survival is 111%.

Turning to `Cc1nn(CCC(=O)NCc2ccc(Cl)cc2)c(=O)c2nn(-c3ccccc3)c(C)c12`, the survival is -3% (active).

For the molecule `Cc1cc(C)cc(NC(=O)C2CCN(S(=O)(=O)c3cccc(-c4noc(C)n4)c3)CC2)c1`, the survival was -6% (active).

For `COc1cccc(C2C(C(=O)Nc3ccc(C)cc3C)=C(C)Nc3c(C(=O)Nc4cccc(C)c4)cnn32)c1OC` (configuration not stated), the survival is 78%.

Take `Cc1ccc(CNC(=O)CCSCc2ccccc2F)cc1`: the survival is 74%.

In the case of `COc1ccc(S(=O)(=O)NCC(c2ccc(N(C)C)cc2)N2CCc3ccccc32)cc1` (configuration not stated), the survival was 73%.

On to `CN(C(=O)Nc1cn(C)c(=O)c2ccccc12)c1ccccc1`, for which the survival is -6% (active).

On to `O=C(CCN1CCCCC1)c1ccccc1`, for which the survival was 92%.

Regarding `Cn1c(CNc2cccc(C(F)(F)F)c2)n[nH]c1=S`, the survival is 111%.

In the case of `Cc1ccccc1OCC(=O)N1CCC(c2nc3ccccc3s2)CC1`, the survival is 65%.

Take `N#Cc1ccc(OC(=O)c2cc(-c3ccc4c(c3)OCCO4)on2)cc1`: the survival is 117%.

For the molecule `CCC12C=CCN3CCC4(c5ccc(OC)cc5NC4C(O)(C(=O)OC)C1OC(C)=O)C32` (configuration not stated), the survival was 100%.
